# Where a name gives a salt, the structure may show the parent alone. ± gives the standard deviation or the standard deviation of the averaged measurements.
# Legend:
# Conditions in all cases: 25 µM; exposure: 24-48 hpf
# [1] = system: Danio rerio Tg(wt1b:EGFP) embryo, pronephros; test: glomerular separation, fold change vs DMSO control; higher = glomeruli further apart (abnormal)
# Method in brief: (§1)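 Every feature is expressed as a fold change relative to the averaged DMSO-treated embryos of the same day. The exposure ran from 24 to 48 hpf at 28.5°C, with dechorionated Tg(wt1b:EGFP) zebrafish embryos in HEPES-buffered E3 containing 0.003% PTU, 0.5% DMSO and 25 μM compound. Dorsal pronephros images taken in agarose-filled 96-well plates were reduced to maximum projections, on which 16 reference points were set by hand in Fiji for a macro to compute distances and angles. Values more than 2 SD from the feature mean were not used.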
# [2] = system: Danio rerio Tg(wt1b:EGFP) embryo, pronephros; test: glomerular width (mean of left and right), fold change vs DMSO control; higher = wider glomerulus
# Method in brief: as §1
# [3] = system: Danio rerio Tg(wt1b:EGFP) embryo, pronephros; test: fraction of imaged embryos annotated as normal kidney; higher = less nephrotoxic; extreme values may be limits of the assay
# Method in brief: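 Dechorionated Tg(wt1b:EGFP) zebrafish embryos were exposed in 12-well plates to 25 μM compound in 0.5% DMSO, 5 mM HEPES-buffered E3 with 0.003% PTU, from 24 to 48 hpf at 28.5°C. Tricaine-anaesthetised larvae were oriented dorsally in agarose-filled 96-well plates, and pronephroi were imaged by widefield fluorescence (470 nm, 10 z-slices). Each embryo was manually annotated from maximum projections. The read-out is the fraction of embryos per treatment assigned to the normal-kidney category.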
# [4] = system: Danio rerio Tg(wt1b:EGFP) embryo, pronephros; test: pronephric angle neck segment to proximal convoluted tubule (mean of left and right), fold change vs DMSO control; higher = larger pronephric angle
# Method in brief: as §1
SMILES,glomerular separation [1],glomerular width [2],fraction of imaged embryos annotated as normal kidney [3],pronephric angle neck segment [4]
COc1ccc(C2CNC(=O)C2)cc1OC1CCCC1 (stereo not given) [Rolipram],0.895 ± 0.31,0.955 ± 0.023,0.833,1.08 ± 0.086
CCCNCC(O)COc1ccccc1C(=O)CCc1ccccc1 (stereo not given) [Propafenone hydrochloride],1.06 ± 0.39,1.05 ± 0.0038,0.818,1.13 ± 0.035
CCCCOc1cc(C(=O)OCCN(CC)CC)ccc1N [Benoxinate hydrochloride],0.798 ± 0.38,1.07 ± 0.018,0.833,0.9693 ± 0.0068
C[C@H]1O[C@@H](O[C@H]2[C@@H](O)C[C@H](O[C@H]3[C@@H](O)C[C@H](O[C@H]4CC[C@@]5(C)[C@H](CC[C@@H]6[C@@H]5C[C@@H](O)[C@]5(C)[C@@H](C7=CC(=O)OC7)CC[C@]65O)C4)O[C@@H]3C)O[C@@H]2C)C[C@H](O)[C@@H]1O [Digoxin],1.43 ± 0.52,1.08 ± 0.023,0.75,0.9342 ± 0.0075
COc1c(N2CCNC(C)C2)c(F)cc2c(=O)c(C(=O)O)cn(C3CC3)c12 (stereo not given) [Gatifloxacin],0.71 ± 0.24,1.02 ± 0.054,0.917,1 ± 0.04
CCCN[C@H]1CCc2nc(N)sc2C1 [Pramipexole dihydrochloride],0.857 ± 0.44,1.03 ± 0.049,0.833,1.01 ± 0.046
COCCOC(=O)C1=C(C)NC(C)=C(C(=O)OC/C=C/c2ccccc2)C1c1cccc([N+](=O)[O-])c1 (stereo not given) [Cilnidipine],3.85 ± 1.1,0.735 ± 0.012,0,1.248 ± 0.0032
NNc1nncc2ccccc12 [Hydralazine hydrochloride],1.14 ± 0.53,1.04 ± 0.041,0.818,1.02 ± 0.039
C/C(=C(\CCOP(=O)(O)O)SC(=O)c1ccccc1)N(C=O)Cc1cnc(C)nc1N [Benfotiamine],1.54 ± 0.89,0.995 ± 0.021,0.75,0.949 ± 0.013
O=C(O)/C=C/c1ccc(Cn2ccnc2)cc1 [Ozagrel hydrochloride],1.04 ± 0.32,1.01 ± 0.032,0.833,0.98 ± 0.011
CNCCCN1c2ccccc2CCc2ccccc21 [Desipramine hydrochloride],0.966 ± 0.26,0.996 ± 0.032,0.833,1 ± 0.047
O=C(Nc1cccc2c(=O)cc(-c3nnn[nH]3)oc12)c1ccc(OCCCCc2ccccc2)cc1 [Pranlukast],1.04 ± 0.37,1.01 ± 0.019,0.833,1.01 ± 0.041
CN(C)CCc1c[nH]c2ccc(C[C@H]3COC(=O)N3)cc12 [Zolmitriptan],0.75 ± 0.13,0.941 ± 0.034,0.833,1.03 ± 0.019
NC(=O)c1ccc[n+]([C@@H]2O[C@H](COP(=O)([O-])OP(=O)(O)OC[C@H]3O[C@@H](n4cnc5c(N)ncnc54)[C@H](O)[C@@H]3O)[C@@H](O)[C@H]2O)c1 [Nadide],0.955 ± 0.26,1.0386 ± 0.00057,0.75,0.9494 ± 0.0036
O=C(CCCCC(=O)Nc1c(I)cc(I)c(C(=O)O)c1I)Nc1c(I)cc(I)c(C(=O)O)c1I [Iodipamide],0.857 ± 0.54,1.05 ± 0.076,0.75,1.0067 ± 0.00076
CN1CCN(CCCN2c3ccccc3Sc3ccc(C(F)(F)F)cc32)CC1 [Trifluoperazine dihydrochloride],1.22 ± 0.54,0.953 ± 0.015,0.833,0.9555 ± 0.0078
CN(C)CC/C=C1/c2ccccc2COc2ccc(CC(=O)O)cc21 [Olopatadine hydrochloride],0.914 ± 0.34,0.97 ± 0.013,0.833,1.03 ± 0.025
COCC(=O)Nc1c(I)c(C(=O)NCC(O)CO)c(I)c(C(=O)N(C)CC(O)CO)c1I (stereo not given) [Iopromide],0.857 ± 0.4,1.02 ± 0.041,0.917,0.97 ± 0.023
CCN(CC)Cc1cc(Nc2ccnc3cc(Cl)ccc23)ccc1O [Amodiaquin dihydrochloride dihydrate],0.602 ± 0.18,0.999 ± 0.012,0.917,0.957 ± 0.016
CC(=O)NC[C@H]1CN(c2ccc(N3CCOCC3)c(F)c2)C(=O)O1 [Linezolid],0.987 ± 0.23,1.02 ± 0.019,0.917,0.936 ± 0.029
Cc1ncc(CO)c(CO)c1O [Pyridoxine hydrochloride],0.838 ± 0.25,1.04 ± 0.019,1,1.06 ± 0.061
CC1CNc2c(cccc2S(=O)(=O)N[C@@H](CCCNC(=N)N)C(=O)N2CC[C@@H](C)C[C@@H]2C(=O)O)C1 (stereo not given in full) [Argatroban],1.4 ± 1,0.949 ± 0.041,0.909,0.997 ± 0.04
Cc1cccn2c(=O)c(-c3nnn[nH]3)cnc12 [Pemirolast potassium],1.25 ± 0.38,0.89 ± 0.062,1,0.99 ± 0.042
O=C1CCc2cc(OCCCCc3nnnn3C3CCCCC3)ccc2N1 [Cilostazol],1.05 ± 0.38,1 ± 0.023,0.75,0.994 ± 0.05
COC(=O)CCc1ccc(OCC(O)CNC(C)C)cc1 (stereo not given) [Esmolol hydrochloride],0.66 ± 0.2,1.15 ± 0.035,0.75,0.986 ± 0.013

# Source: the supplement of paper PMC7366291
